# Assay results from PubChem BioAssay (Tox21).
# Where “and” joins values, the source holds several entries; their conditions need not be identical. Identical values can stand only once. Inconclusive results are not listed. A call without a number means that no potency is given here. Calls of active or inactive are those of the source. Unless noted, the call rests on the fitted dose curve.
# Tests used:
# [1] = Nuclear factor erythroid 2-related factor 2/antioxidant responsive element (Nrf2/ARE) small molecule agonists: qHTS cell viability counter screen in human keratinocytes (AID 1919968; active means well fitted curve in the direction sought with a large enough effect in the repeat runs; an effect the other way counts as inactive or inconclusive; further: nearly all actives have a fitted effect of over 55% in size; further: potency means the concentration at half of the fitted maximal effect)
# Outline: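 HaCaT ARE reporter line, 1,500 cells/well; 5 h settle, 37 C/5% CO2; cpd in DMSO pinned; 23 h exposure; CellTiter-Fluor, 1 h; fluorescence.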
# [2] = Nuclear factor erythroid 2-related factor 2/antioxidant responsive element (Nrf2/ARE) small molecule agonists: luciferase reporter gene qHTS assay in human keratinocytes (AID 1919969); further: nearly all actives have a fitted effect of over 35% in size; further: potency means the concentration at half of the fitted maximal effect
# [3] = target: Gonadotropin-releasing hormone receptor (Homo sapiens) (UniProt P30968); assay: Human gonadotropin-releasing hormone receptor (GnRHR) small molecule agonists, calcium flux assay in GnRHR-HEK293 cells (AID 1920063); further: nearly all actives have a fitted effect of over 35% in size
# Gonadotropin-releasing hormone receptor (Homo sapiens), sequence (P30968 whole entry, looked up): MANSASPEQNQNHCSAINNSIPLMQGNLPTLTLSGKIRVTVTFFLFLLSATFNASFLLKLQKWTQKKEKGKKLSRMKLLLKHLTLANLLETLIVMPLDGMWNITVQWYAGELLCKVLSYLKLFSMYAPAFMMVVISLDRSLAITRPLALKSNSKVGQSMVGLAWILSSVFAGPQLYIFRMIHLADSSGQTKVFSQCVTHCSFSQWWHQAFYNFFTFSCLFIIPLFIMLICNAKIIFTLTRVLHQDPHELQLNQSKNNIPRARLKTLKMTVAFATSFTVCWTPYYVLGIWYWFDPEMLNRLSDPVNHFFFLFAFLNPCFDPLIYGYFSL
# Outline: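 GnRHR-HEK293, 1500 cells/well, 18 h 37 C/5% CO2; Ca dye 1 h 37 C; cpd pinned (DMSO), agonist mode; kinetic FL 480/540, 3 min, 1 s reads; 15 conc, n=3.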
# [4] = target: KiSS-1 receptor (Homo sapiens) (UniProt Q969F8); assay: Human kisspeptin (KISS1R) small molecule agonists, calcium flux assay in KISS1R-HEK293 cells (AID 1920064; active means well fitted curve in the direction sought with a large enough effect in the repeat runs; an effect the other way counts as inactive or inconclusive)
# KiSS-1 receptor (Homo sapiens), sequence (Q969F8 whole entry, looked up): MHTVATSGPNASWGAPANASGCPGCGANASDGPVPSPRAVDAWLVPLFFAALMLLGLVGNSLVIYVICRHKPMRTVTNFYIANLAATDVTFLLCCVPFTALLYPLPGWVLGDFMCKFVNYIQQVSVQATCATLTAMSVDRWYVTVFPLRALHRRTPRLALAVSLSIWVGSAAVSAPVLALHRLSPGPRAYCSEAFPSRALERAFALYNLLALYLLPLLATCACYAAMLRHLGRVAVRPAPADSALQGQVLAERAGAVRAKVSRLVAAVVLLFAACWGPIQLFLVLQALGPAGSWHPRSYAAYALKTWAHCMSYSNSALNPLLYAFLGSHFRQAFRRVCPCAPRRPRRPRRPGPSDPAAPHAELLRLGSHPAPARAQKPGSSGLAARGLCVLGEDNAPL
# Outline: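 Stable human KISS1R HEK293 line; 18 h plating, 37 C/5% CO2; calcium dye 1 h 37 C; compound pin transfer; kinetic fluorescence Ex/Em 480/540, 3 min.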
# [5] = G protein-coupled receptor (GPCR) small molecule agonists, calcium flux assay: HEK293 wild type cell line counter screen (AID 1920065)
# Outline: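 Kinetic fluorescence at Ex/Em 480/540, recorded every second over 3 min, served as the read-out after compound addition. Each compound was tested at 15 concentrations in triplicate on cells pre-loaded with calcium dye for 1 h.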
# [6] = p53 small molecule agonists, cell-based qHTS assay with rat liver microsomes (AID 1963578)
# Outline: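 Fluorescence from a beta-lactamase reporter under a p53 response element was measured after cells had been incubated 16 h at 37 C with test compound and rat liver microsomes plus NADPH (0.5 mg/mL final each).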
# [7] = p53 small molecule agonists, cell-based qHTS assay with rat liver microsomes: qHTS cell viability counter screen (AID 1963580); further: nearly all actives have a fitted effect of over 45% in size
# Outline: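 In HCT-116 cells carrying a p53 response element-bla reporter, compounds were metabolically activated in situ by rat liver microsomes with NADPH over 16 h. Cell ATP content then served as the cytotoxicity measure.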
# [8] = p53 small molecule agonists, cell-based qHTS assay: qHTS cell viability counter screen (AID 1963581); further: nearly all actives have a fitted effect of over 45% in size
# Outline: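 HCT-116 p53RE-bla cells, 4,000/well, plated 5 h before compound pin transfer; 16 h at 37 C; bla substrate 2 h RT; then CellTiter-Glo, 30 min RT, luminescence.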
# [9] = p53 small molecule agonists, cell-based qHTS assay (AID 1963582; active means well fitted activation curve with a large enough effect in the signal ratio in the repeat runs, not every such curve was filed as active; the % refers to the signal ratio)
# Outline: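 Reporter line: p53RE-bla. Pre-incubation 5 h, 37 C, 5% CO2; compound (DMSO, pin tool) 16 h, 37 C; B/G FRET substrate 2 h RT; fluorescence intensity read.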
# [10] = target: 5-hydroxytryptamine receptor 2A (Homo sapiens) (UniProt P28223); assay: 5-hydroxytryptamine receptor 2A (HTR2A) small molecule antagonists, cell-based qHTS assay (AID 1963586); further: nearly all actives have a fitted effect of over 45% in size; further: potency means the concentration at half of the fitted maximal effect
# 5-hydroxytryptamine receptor 2A (Homo sapiens), sequence (P28223 whole entry, looked up): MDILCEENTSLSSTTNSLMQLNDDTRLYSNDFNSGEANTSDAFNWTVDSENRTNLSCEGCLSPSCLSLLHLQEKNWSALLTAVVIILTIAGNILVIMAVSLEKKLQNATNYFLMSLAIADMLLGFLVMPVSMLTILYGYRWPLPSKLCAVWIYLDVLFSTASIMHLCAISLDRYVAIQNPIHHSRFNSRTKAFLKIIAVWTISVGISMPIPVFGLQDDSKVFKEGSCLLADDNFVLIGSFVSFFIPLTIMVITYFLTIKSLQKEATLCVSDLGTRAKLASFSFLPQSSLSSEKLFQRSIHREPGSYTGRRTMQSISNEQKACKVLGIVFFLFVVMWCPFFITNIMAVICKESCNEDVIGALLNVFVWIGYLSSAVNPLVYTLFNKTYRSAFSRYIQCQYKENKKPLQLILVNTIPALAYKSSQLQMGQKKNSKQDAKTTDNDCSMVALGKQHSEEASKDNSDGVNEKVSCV
# Outline: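 Antagonist-mode intracellular calcium assay: DOI (4 nM) added after 5 min compound pre-incubation at room temperature to dye-loaded HTR2A-CHO cells. Fluorescence followed for 3 min, sampled every second.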
# [11] = target: 5-hydroxytryptamine receptor 2A (Homo sapiens) (UniProt P28223); assay: 5-hydroxytryptamine receptor 2A (HTR2A) small molecule agonists, cell-based qHTS assay (AID 1963587); further: nearly all actives have a fitted effect of over 30% in size
# Outline: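 HTR2A-CHO cells, plated 18 h at 37 C/5% CO2, dye-loaded 1 h at 37 C; compounds in DMSO added by pin tool (agonist mode). Intracellular calcium flux read as kinetic fluorescence on FDSS over 2 min at 1 s intervals.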
# [12] = target: Muscarinic acetylcholine receptor M1 (Homo sapiens) (UniProt P11229); assay: Cholinergic receptor muscarinic 1 (CHRM1) small molecule agonists, cell-based qHTS assay (AID 1963589); further: nearly all actives have a fitted effect of over 35% in size
# Muscarinic acetylcholine receptor M1 (Homo sapiens), sequence (P11229 whole entry, looked up): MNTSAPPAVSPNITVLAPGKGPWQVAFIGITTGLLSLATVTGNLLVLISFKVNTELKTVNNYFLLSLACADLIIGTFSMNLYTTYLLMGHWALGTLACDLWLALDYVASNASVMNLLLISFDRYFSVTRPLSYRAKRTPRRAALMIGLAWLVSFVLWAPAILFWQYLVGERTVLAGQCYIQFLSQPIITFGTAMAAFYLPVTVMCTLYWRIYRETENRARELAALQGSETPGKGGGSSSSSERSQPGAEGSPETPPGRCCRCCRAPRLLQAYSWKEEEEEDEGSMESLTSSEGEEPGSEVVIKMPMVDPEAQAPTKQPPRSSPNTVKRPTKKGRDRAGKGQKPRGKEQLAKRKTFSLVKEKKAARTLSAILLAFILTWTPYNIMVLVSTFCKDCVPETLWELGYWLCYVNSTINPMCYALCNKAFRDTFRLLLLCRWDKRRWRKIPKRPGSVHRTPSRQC
# Outline: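 Human M1 in stable CHO line; 18 h plating, 1 h dye load 37 C; cpd added (agonist mode); Ca2+ fluorescence kinetic read, 1 s intervals; 15 conc, 3 runs.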
# [13] = cAMP Responsive Elements (CRE) small molecule agonists, cell-based qHTS assay (AID 1963590)
# Outline: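 HEK 293T CRE-bla, 2,000 cells/well, 18 h preincubation 37 C/5% CO2; cpds (DMSO) pinned, 3 h; LiveBLAzer B/G FRET substrate, 2 h RT.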
# [14] = cAMP Responsive Elements (CRE) small molecule antagonists, cell-based qHTS assay (AID 1963591; active means well fitted inhibition curve with a large enough effect in the signal ratio in the repeat runs, not every such curve was filed as active; the % refers to the signal ratio)
# Outline: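 Beta-lactamase reporter read by FRET substrate (LiveBLAzer B/G) after 2 h at room temperature. CRE-bla HEK293T cells had received compound plus 0.25 uM (final) NKH477 for 3 h at 37 °C.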
# [15] = target: Beta-2 adrenergic receptor (Homo sapiens) (UniProt P07550); assay: Adrenergic beta2 receptor (ADRB2) small molecule antagonists, cell-based qHTS assay (AID 1963592); further: series mostly up to about 92 µM; nearly all actives have a fitted effect of over 50% in size
# Beta-2 adrenergic receptor (Homo sapiens), sequence (P07550 whole entry, looked up): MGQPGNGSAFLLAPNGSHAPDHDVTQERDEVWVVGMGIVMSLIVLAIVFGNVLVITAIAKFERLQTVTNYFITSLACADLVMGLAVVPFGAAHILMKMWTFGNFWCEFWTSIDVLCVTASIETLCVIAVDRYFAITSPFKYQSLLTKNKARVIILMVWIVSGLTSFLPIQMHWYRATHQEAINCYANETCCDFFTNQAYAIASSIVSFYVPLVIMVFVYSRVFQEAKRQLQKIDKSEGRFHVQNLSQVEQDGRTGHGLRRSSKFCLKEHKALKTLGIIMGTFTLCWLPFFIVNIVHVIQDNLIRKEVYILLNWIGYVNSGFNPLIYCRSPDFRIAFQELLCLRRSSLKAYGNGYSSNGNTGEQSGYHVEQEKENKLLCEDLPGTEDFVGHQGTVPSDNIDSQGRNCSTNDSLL
# Outline: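 Cells (CHO, stable ADRB2 overexpression) incubated 18-20hr at 37C; compounds added from DMSO; agonist mix (1nM isoproterenol, 100uM IBMX, 25uM Ro-20-1724) added; 0.5hr RT; d2-cAMP and anti-cAMP-cryptate added; 1hr RT; 665/615 nm read.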
# [16] = target: Beta-2 adrenergic receptor (Homo sapiens) (UniProt P07550); assay: Adrenergic beta2 receptor (ADRB2) small molecule agonists, cell-based qHTS assay (AID 1963593);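 further: CHO cells stably overexpressing human ADRB2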
# Outline: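 CHO cells stably over-expressing ADRB2 were plated overnight at 37C, then dosed with compounds plus a stimulation mix containing 100uM IBMX and 25uM Ro-20-1724 for 0.5hr at room temperature. cAMP was measured by HTRF competition, 1hr.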
# [17] = target: D(2) dopamine receptor (Homo sapiens) (UniProt P14416); assay: Dopamine D2 receptor (DRD2) small molecule agonists, cell-based qHTS assay (AID 1963594); further: nearly all actives have a fitted effect of over 35% in size
# D(2) dopamine receptor (Homo sapiens), sequence (P14416 whole entry, looked up): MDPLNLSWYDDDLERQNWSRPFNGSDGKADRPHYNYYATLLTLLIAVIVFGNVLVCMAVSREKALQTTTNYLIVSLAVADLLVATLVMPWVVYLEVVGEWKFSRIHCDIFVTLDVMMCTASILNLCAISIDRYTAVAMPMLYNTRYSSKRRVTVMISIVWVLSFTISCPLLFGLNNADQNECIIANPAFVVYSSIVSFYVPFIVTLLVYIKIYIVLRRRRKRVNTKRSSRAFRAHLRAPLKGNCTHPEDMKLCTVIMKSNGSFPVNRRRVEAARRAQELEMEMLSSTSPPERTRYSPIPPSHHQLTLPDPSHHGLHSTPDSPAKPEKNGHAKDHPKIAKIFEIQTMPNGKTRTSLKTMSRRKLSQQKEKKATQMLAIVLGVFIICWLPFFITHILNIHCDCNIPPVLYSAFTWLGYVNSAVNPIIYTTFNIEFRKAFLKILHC
# Outline: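 HEK293 cells stably expressing DRD2 were cultured 24 h at 37 C, then given Ro20-1724 (0.1 mM final) and compounds for 10 min at room temperature. NKH477 (200nM) was then added for 30 min. cAMP was read by HTRF.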
# [18] = target: D(2) dopamine receptor (Homo sapiens) (UniProt P14416); assay: Dopamine D2 receptor (DRD2) small molecule antagonists, cell-based qHTS assay (AID 1963595; active means well fitted inhibition curve with a large enough effect in the signal ratio in the repeat runs, with a control signal flat; the % refers to the signal ratio)
# Outline: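 HTRF cAMP read-out at 665 and 620 nm emission (340 nm excitation). Antagonist mode: compounds were tested against 12 nM quinpirole in DRD2-HEK293 cells, with 200 nM NKH477 raising cAMP and 0.1 mM Ro20-1724 blocking its breakdown.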
# [19] = p53 small molecule agonists, cell-based qHTS assay with human liver microsomes: qHTS cell viability counter screen (AID 1963579); further: nearly all actives have a fitted effect of over 45% in size
# Outline: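 Seed p53RE-bla cells at 4,000 per well; incubate 5 h at 37 C; add compound, human liver microsomes and NADPH; incubate 16 h at 37 C; add CellTiter-Glo; after 30 min at room temperature, read luminescence.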
# [20] = target: Muscarinic acetylcholine receptor M1 (Homo sapiens) (UniProt P11229); assay: Cholinergic receptor muscarinic 1 (CHRM1) small molecule antagonists, cell-based qHTS assay (AID 1963588); further: nearly all actives have a fitted effect of over 40% in size; further: potency means the concentration at half of the fitted maximal effect
# Outline: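 CHRM1-CHO calcium-flux assay, antagonist mode. Cells were seeded 18 h, dye-loaded 1 h at 37 C and given compound for 5 min at RT, then acetylcholine was added at 50nM. FDSS fluorescence was read 3 min; 15 concentrations, three runs.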
Compound,Potency [1],Potency [2],Potency [3],Potency [4],Potency [5],Potency [6],Potency [7],Potency [8],Potency [9],Potency [10],Potency [11],Potency [12],Potency [13],Potency [14],Potency [15],Potency [16],Potency [17],Potency [18],Potency [19],Potency [20]
Cc1ccc(C)c(S(=O)(=O)O)c1,inactive,inactive,inactive,inactive,inactive,inactive,inactive,inactive,inactive,inactive,inactive,inactive,inactive,inactive,inactive,inactive,inactive,inactive,–,–
CC1(C)CC(N=C=O)CC(C)(CN=C=O)C1 (centres undefined),inactive,inactive,inactive,inactive,inactive,inactive,–,inactive,–,inactive,inactive,inactive,inactive,inactive,inactive,inactive,inactive,inactive,inactive,17 µM (active)
CC(=O)c1ccc(S(=O)(=O)NC(=O)NC2CCCCC2)cc1,inactive,inactive,inactive,inactive,inactive,inactive,inactive,inactive,inactive,inactive,inactive,inactive,inactive,inactive,inactive,inactive,inactive,inactive,–,inactive
O=C(OCc1ccccc1)c1ccc(O)cc1,inactive,68.6 µM (active) and 13.3 µM (active),inactive,inactive,inactive,inactive,inactive,inactive,inactive,33.4 µM (active),inactive,inactive,inactive,inactive,inactive,inactive,inactive,inactive,–,inactive
Cc1ccc(S(=O)(=O)Oc2ccc(N=Nc3ccc(-c4ccc(N=Nc5c(O)ccc6cc(S(=O)(=O)O)cc(S(=O)(=O)O)c56)c(C)c4)cc3C)cc2)cc1,24.4 µM (active) and 17.8 µM (active),inactive,inactive,inactive,inactive,inactive,–,inactive,–,inactive,inactive,inactive,inactive,inactive,inactive,–,inactive,inactive,inactive,inactive
CCCN(CCC)S(=O)(=O)c1ccc(C(=O)O)cc1,inactive,inactive,inactive,inactive,inactive,inactive,inactive,inactive,inactive,–,–,–,inactive,inactive,inactive,inactive,inactive,inactive,–,–
CCCCC1(COC(=O)CCC(=O)O)C(=O)N(c2ccccc2)N(c2ccccc2)C1=O,inactive,inactive,inactive,inactive,inactive,inactive,–,–,inactive,inactive,inactive,inactive,inactive,inactive,inactive,inactive,inactive,inactive,inactive,inactive
